pPAFAH FP inh – pPAFAH enzyme inhibitors, primary screen, biochemical, fluorescence polarization, human; Platelet-activating factor acetylhydrolase (Homo sapiens), Q13093; recombinant pPAFAH, FP-rhodamine probe fluorescence polarization; inhibition, % at 3.39 µM; 330,000 tested, 1.5% active; AID 463082, 2010;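 active means inhibition above the mean inhibition across the screen plus 3 SD, cut at about 25% in these data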;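 further: inhibitors block binding of the rhodamine activity-based probe so polarization drops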
PAFAH1B3 inh – PAFAH1B3 enzyme inhibitors, primary screen, biochemical, fluorescence polarization, human; 340,000 tested, 0.28% active; AID 492972, 2010; inhibition, % at 3.39 µM; recombinant PAFAH1B3, FP-rhodamine probe;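 active means inhibition above the screen-wide average of all tested compounds plus 3 SD, cut at about 25% in these data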
Rin1-Abl PPI inh – inhibitors of Rin1-Abl protein binding, primary screen, biochemical, TR-FRET | 360,000 tested, 0.4% active | inhibition, % at 7.35 µM | Tyrosine-protein kinase ABL1 (Homo sapiens) + Ras and Rab interactor 1 (Homo sapiens), …; in the data active means inhibition above about 5%, passing the limit was not always enough
E coli Lon inh – inhibitors of E. coli Lon protease, primary screen, biochemical, fluorescence polarization; P0A9M0; purified E. coli Lon protease; inhibition, % at 7.94 µM; 360,000 tested, 0.42% active; in the data active means inhibition above about 13%, passing the limit was not always enough
PAFAH1B2 FP inh – PAFAH1B2 enzyme inhibitors, primary screen, biochemical, fluorescence polarization, human. recombinant PAFAH1B2, FP-rhodamine activity probe. inhibition, % at 3.39 µM. 340,000 tested, 1.2% active. AID 492953, 2010;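 active means inhibition above the mean of all tested compounds plus 3 SD, cut at about 24% in these data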
PAFAH2 inh – PAFAH2 enzyme inhibitors, primary screen, biochemical, fluorescence polarization, human; Platelet-activating factor acetylhydrolase 2, cytoplasmic (Homo sapiens), Q99487; recombinant PAFAH2, FP-rhodamine activity probe; inhibition, % at 3.39 µM; 340,000 tested, 0.99% active; AID 492956, 2010;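 active means inhibition above the mean over all tested compounds plus 3 SD, cut at about 30% in these data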;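 further: inhibitors block probe labeling of enzyme so polarization drops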
E coli Lon conf – E. coli Lon protease inhibitor retest, confirmation, biochemical, fluorescence polarization | shares compounds with E coli Lon inh | purified E. coli Lon | inhibition, % at 7.94 µM | 1,400 tested, 31% active | AID 602230, 2012; in the data active means inhibition above about 16%
Large screens that a line does not name were inactive (follow-up assays come after a bar, where shown). The list is not random: actives were taken first. Their share in the collection is about 3.1%.

COc1ccc(S(=O)(=O)NCCOc2ccc(Cl)cc2)cc1	none
Cc1ccc(/C=C2\C(=O)ON=C2c2ccccc2)o1	none (no result: PAFAH1B3 inh, PAFAH1B2 FP inh, PAFAH2 inh)
Cc1ccc[n+](-c2nc([O-])sc2C=O)c1	E coli Lon inh 92 | E coli Lon conf 148
CN(C(=O)COC(=O)c1cc2c(s1)CCCCC2)c1ccccc1	E coli Lon inh 30 | E coli Lon conf inactive
Cc1ccc(N(CC(=O)NC2CCCC2)C(=O)CNC(=O)c2cccs2)cc1C	E coli Lon inh 19 | E coli Lon conf inactive
CN(c1ccccc1)S(=O)(=O)c1ccc(NC(=O)CC(=O)c2ccccc2)cc1	none (no result: pPAFAH FP inh)
COC(=O)c1[nH]c2ccc(Cl)cc2c1NC(=O)c1ccccc1[N+](=O)[O-]	none
CC(=O)Nc1ccc(S(=O)(=O)NCc2ccc3c(c2)cc(C)n3C)cc1	E coli Lon inh 49 | E coli Lon conf 22
O=C(COC(=O)Cc1ccc(Cl)cc1)NC1CCCC1	pPAFAH FP inh 26, E coli Lon inh 50 | E coli Lon conf inactive
COC(=O)c1cc(C)sc1NC(=O)CN1CCN(C(=O)c2ccco2)CC1	none
COC(=O)[C@H](CC(C)C)NC(=O)Cn1cnc2c(SC)nc(N)nc21	E coli Lon inh 12 | E coli Lon conf inactive
O=C(O)c1[nH]c2ccccc2c1C(c1cc(Cl)cc([N+](=O)[O-])c1O)c1c(C(=O)O)[nH]c2ccccc12	E coli Lon inh 28, PAFAH1B2 FP inh 62 | E coli Lon conf 19
O=C(COc1cc2oc(=O)cc(-c3ccccc3)c2cc1Cl)NCCN1CCOCC1	none
CC1CC(=O)c2cnc(NCC3CCCO3)nc2C1 (configuration not stated)	E coli Lon inh 16 | E coli Lon conf inactive
CN(C(=O)COC(=O)c1c2c(nc3ccccc13)/C(=C/c1cccc([N+](=O)[O-])c1)CCC2)C1CCS(=O)(=O)C1 (configuration not stated)	none
COc1ccc(S(=O)(=O)N2CCN(C(=O)CNC(=O)c3ccc4c(c3)OCO4)CC2)cc1	E coli Lon inh 53 | E coli Lon conf inactive
CC(=O)N(C(C)=O)N1C(=O)c2cccc3c(N4CCOCC4)ccc(c23)C1=O	E coli Lon inh 39 | E coli Lon conf 21
Cc1cc2cc(CNS(=O)(=O)c3ccc4ccccc4c3)ccc2n1C	E coli Lon inh 16 | E coli Lon conf inactive
Cc1ccc(C(=O)Nc2nnc(CC(=O)N/N=C/c3ccncc3)s2)cc1	none
CN(C)CCCN1C(=O)c2cccc3c(Br)ccc(c23)C1=O	E coli Lon inh 31 | E coli Lon conf 68
CC(C)c1onc(C(=O)Nc2cccnc2Cl)c1[N+](=O)[O-]	E coli Lon inh 19 | E coli Lon conf inactive
Cc1ccccc1N1C(=O)c2cccc3c(N(C)CCO)ccc(c23)C1=O	E coli Lon inh 124 | E coli Lon conf 84
CCOc1ccc(C2OCCC(C)O2)cc1OC (configuration not stated)	none (no result: pPAFAH FP inh)
O=S(=O)(NN=Cc1ccc(O)cc1O)c1cc(Cl)c(Cl)cc1Cl	none (no result: pPAFAH FP inh)
CC(C)CCN(C(=O)c1cn2ccccc2n1)c1c(N)n(Cc2ccccc2)c(=O)[nH]c1=O	none (no result: pPAFAH FP inh)
Cc1ccc(S(=O)(=O)N[C@@H](Cc2ccccc2)C(=O)N2CCC[C@@H]2C(=O)O)cc1	E coli Lon inh 17 | E coli Lon conf inactive
CC1CCCCN1S(=O)(=O)c1cnc(Cl)c(Br)c1 (configuration not stated)	none
O=C(COC(=O)Cc1ccc(F)cc1)NC1CCCC1	none
CC1(C(=O)NS(=O)(=O)c2cccc(Cl)c2)CCN1C(=O)C1(c2ccc(Cl)cc2)CCC1 (configuration not stated)	none (no result: pPAFAH FP inh, PAFAH1B3 inh, PAFAH1B2 FP inh, PAFAH2 inh)
[N-]=[N+]=NC(c1ccccc1)C(NC(=O)c1cc(C(F)(F)F)cc(C(F)(F)F)c1)c1ccccc1 (configuration not stated)	none (no result: pPAFAH FP inh, PAFAH1B3 inh, Rin1-Abl PPI inh, PAFAH1B2 FP inh, PAFAH2 inh)
